{"source": "PubChem BioAssay (NCI)", "note": "About 79,000 compounds went through this panel and 15% of them were active in at least one assay; those are over-represented in the sample as a whole. A number with no mark means an inactive call. Activity calls are given as the source filed them. Rule as the data show it: active = growth inhibition above about 70%; inactive = the rest.", "data": [{"assay": "NCI Yeast Anticancer Drug Screen. Data for the rad52 strain (AID 147);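 also: 0% = growth of vehicle-treated control cultures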", "details": "S. cerevisiae rad52 mutant growth inhibition; at 11.0 µM; stronger effect = higher value", "method_in_brief": "(§1)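 Screen used a yeast mutant impaired in DNA repair. After compound exposure, growth was measured. Values reflect inhibition compared with vehicle-treated cells.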", "values": [{"smiles": "S=C(S)NN1CCOCC1", "growth inhibition": "35%"}, {"smiles": "COc1cc2c3c(cccc3c1)C(=O)N(CCN(C)C)C2=O", "growth inhibition": "20%"}, {"smiles": "COC(=O)C1=C(C)NC(C)=C(C(=O)OCCCN2CCC(c3ccccc3)(c3ccccc3)CC2)C1c1cccc([N+](=O)[O-])c1", "note": "(stereo not given)", "growth inhibition": "97% (active)"}, {"smiles": "c1ccc2c(c1)Oc1cccc3cccc-2c13", "growth inhibition": "5%"}, {"smiles": "CN(C)CCOc1ccc2c(c1)C/C(=C/c1ncc([N+](=O)[O-])n1C)C2=O", "growth inhibition": "83% (active)"}, {"smiles": "Cc1ccc(CCC2=CCCc3c2ccc2ccccc32)cc1", "growth inhibition": "0%"}, {"smiles": "CNC(=O)OCc1c(COC(=O)NC)c(-c2ccc(Cl)c(Cl)c2)n2c1CCC2", "growth inhibition": "-14%"}, {"smiles": "Clc1ccccc1C1OC1c1ccccc1Cl", "note": "(stereo not given)", "growth inhibition": "-61%"}, {"smiles": "O=[N+]([O-])c1cc(CCl)ccc1CCl", "growth inhibition": "69%"}, {"smiles": "O=C1C=CC(=O)c2c(O)c(Nc3ccc(OC(F)(F)F)cc3)c(Cl)c(O)c21", "growth inhibition": "17%"}, {"smiles": "S=c1[nH]nc(Nc2ccc(Cl)cc2)s1", "growth inhibition": "1%"}, {"smiles": "Cn1ccnc1Oc1ccc(Cl)cc1", "growth inhibition": "7%"}, {"smiles": "BrCc1cccc2ccc3cccc(CBr)c3c12", "growth inhibition": "-1%"}, {"smiles": "O=C1c2ccccc2-c2nc3ccccc3nc21", "growth inhibition": "-10%"}, {"smiles": "CCCCCCCCCCCCCCCCCCNC", "growth inhibition": "0%"}, {"smiles": "Oc1ccc(NCn2c(=S)sc3ccccc32)cc1", "growth inhibition": "-7%"}, {"smiles": "O=C1C2CC[C@@H]3C(=O)C(Cl)(Cl)[C@@H]3CCC2C1(Cl)Cl", "note": "(stereo not given in full)", "growth inhibition": "46%"}, {"smiles": "CC[n+]1ccc2c(C)c3[nH]c4ccc(O)cc4c3c(C)c2c1", "growth inhibition": "70% (active)"}, {"smiles": "Cc1ccc(-n2cc(-c3ccc(Cl)cc3)c(C#N)c2N)cc1", "growth inhibition": "6%"}, {"smiles": "CC(=O)[O][Bi]([c]1ccccc1)[c]1ccccc1", "growth inhibition": "72% (active)"}, {"smiles": "CC1=C(SCCO)C(=O)c2ccccc2C1=O", "growth inhibition": "13%"}, {"smiles": "C/C(=N\\O)C1CC2C=C(C#N)C1N(Cc1ccccc1)C2", "note": "(stereo not given)", "growth inhibition": "-1%"}, {"smiles": "CC(Br)C(=O)c1ccc2cc(Br)c3ccccc3c2c1", "note": "(stereo not given)", "growth inhibition": "-2%"}, {"smiles": "Nc1nc(-c2cccnc2)cc(-c2cc(-c3cccnc3)nc(N)n2)n1", "growth inhibition": "-3%"}, {"smiles": "CC(C)=CC(=O)O[C@@H]1CC(C)(C)CC2C3=CCC4[C@]56CC[C@](O)(OC5)C(C)(C)C6CC[C@@]4(C)C3(C)CC[C@]21C(=O)O", "note": "(stereo not given in full)", "growth inhibition": "80% (active)"}, {"smiles": "CCC(C)COC(=O)c1ccc(N=Cc2ccc(C=Nc3ccc(C(=O)OCC(C)CC)cc3)cc2)cc1", "note": "(stereo not given)", "growth inhibition": "6%"}, {"smiles": "Oc1cccc2c(Cl)ccnc12", "growth inhibition": "99% (active)"}, {"smiles": "O=C(O)c1cccc(-c2c3ccc(=O)cc-3oc3cc(O)ccc23)c1", "growth inhibition": "23%"}, {"smiles": "CN(CCc1ccccn1)c1ccc2c(c1)Cc1ccccc1-2", "growth inhibition": "54%"}, {"smiles": "Cc1cc(S(=O)(=O)/N=C(/NN)NNc2cccc(C(F)(F)F)n2)c(S)cc1Cl", "growth inhibition": "-2%"}, {"smiles": "O=C1C2C(C(=O)N1c1ccc(OCc3ccccc3)cc1)C1c3ccccc3C2C2CCCCN21", "note": "(stereo not given)", "growth inhibition": "3%"}, {"smiles": "Nc1ccccc1CC(O)C(=O)O", "note": "(stereo not given)", "growth inhibition": "14%"}, {"smiles": "O=C(O)C1CCCCC1c1c2ccc(=O)c(O)c-2oc2c(O)c(O)ccc12", "note": "(stereo not given)", "growth inhibition": "-20%"}, {"smiles": "Cc1ccc2ccc(O)cc2c1", "growth inhibition": "-30%"}, {"smiles": "O=C1C(=O)c2ccccc2C=C1[N+](=O)[O-]", "growth inhibition": "26%"}, {"smiles": "COC(=O)c1ccc(NCC2=CC(=O)C=CC2=O)cc1O", "growth inhibition": "80% (active)"}, {"smiles": "C(CCSC1=NCCN1)CSC1=NCCN1", "note": "(tested in a mixture with another compound)", "growth inhibition": "79% (active)"}, {"smiles": "N#Cc1c(N)[nH]c2ccc(Sc3ccccc3)cc12", "growth inhibition": "14%"}, {"smiles": "CCNc1nnc(CSc2nc(-c3ccccc3)c(-c3ccccc3)[nH]2)s1", "growth inhibition": "-1%"}, {"smiles": "CC[C@@]1(O)C(=O)OCc2c1cc1n(c2=O)Cc2cc3c(N)cccc3nc2-1", "growth inhibition": "85% (active)"}]}, {"assay": "NCI Yeast Anticancer Drug Screen. Data for the rad52 strain (AID 147)", "details": "S. cerevisiae rad52 mutant growth inhibition; at 33.0 µM; stronger effect = higher value", "method_in_brief": "as §1", "values": [{"smiles": "S=C(S)NN1CCOCC1", "growth inhibition": "38%"}, {"smiles": "COc1cc2c3c(cccc3c1)C(=O)N(CCN(C)C)C2=O", "growth inhibition": "55%"}, {"smiles": "COC(=O)C1=C(C)NC(C)=C(C(=O)OCCCN2CCC(c3ccccc3)(c3ccccc3)CC2)C1c1cccc([N+](=O)[O-])c1", "note": "(stereo not given)", "growth inhibition": "97% (active)"}, {"smiles": "c1ccc2c(c1)Oc1cccc3cccc-2c13", "growth inhibition": "38%"}, {"smiles": "CN(C)CCOc1ccc2c(c1)C/C(=C/c1ncc([N+](=O)[O-])n1C)C2=O", "growth inhibition": "91% (active)"}, {"smiles": "Cc1ccc(CCC2=CCCc3c2ccc2ccccc32)cc1", "growth inhibition": "1%"}, {"smiles": "CNC(=O)OCc1c(COC(=O)NC)c(-c2ccc(Cl)c(Cl)c2)n2c1CCC2", "growth inhibition": "77% (active)"}, {"smiles": "Clc1ccccc1C1OC1c1ccccc1Cl", "note": "(stereo not given)", "growth inhibition": "-18%"}, {"smiles": "O=[N+]([O-])c1cc(CCl)ccc1CCl", "growth inhibition": "95% (active)"}, {"smiles": "O=C1C=CC(=O)c2c(O)c(Nc3ccc(OC(F)(F)F)cc3)c(Cl)c(O)c21", "growth inhibition": "32%"}, {"smiles": "S=c1[nH]nc(Nc2ccc(Cl)cc2)s1", "growth inhibition": "70% (active)"}, {"smiles": "Cn1ccnc1Oc1ccc(Cl)cc1", "growth inhibition": "61%"}, {"smiles": "BrCc1cccc2ccc3cccc(CBr)c3c12", "growth inhibition": "2%"}, {"smiles": "O=C1c2ccccc2-c2nc3ccccc3nc21", "growth inhibition": "90% (active)"}, {"smiles": "CCCCCCCCCCCCCCCCCCNC", "growth inhibition": "14%"}, {"smiles": "Oc1ccc(NCn2c(=S)sc3ccccc32)cc1", "growth inhibition": "38%"}, {"smiles": "O=C1C2CC[C@@H]3C(=O)C(Cl)(Cl)[C@@H]3CCC2C1(Cl)Cl", "note": "(stereo not given in full)", "growth inhibition": "69%"}, {"smiles": "CC[n+]1ccc2c(C)c3[nH]c4ccc(O)cc4c3c(C)c2c1", "growth inhibition": "90% (active)"}, {"smiles": "Cc1ccc(-n2cc(-c3ccc(Cl)cc3)c(C#N)c2N)cc1", "growth inhibition": "17%"}, {"smiles": "CC(=O)[O][Bi]([c]1ccccc1)[c]1ccccc1", "growth inhibition": "91% (active)"}, {"smiles": "CC1=C(SCCO)C(=O)c2ccccc2C1=O", "growth inhibition": "68%"}, {"smiles": "C/C(=N\\O)C1CC2C=C(C#N)C1N(Cc1ccccc1)C2", "note": "(stereo not given)", "growth inhibition": "1%"}, {"smiles": "CC(Br)C(=O)c1ccc2cc(Br)c3ccccc3c2c1", "note": "(stereo not given)", "growth inhibition": "4%"}, {"smiles": "Nc1nc(-c2cccnc2)cc(-c2cc(-c3cccnc3)nc(N)n2)n1", "growth inhibition": "-2%"}, {"smiles": "CC(C)=CC(=O)O[C@@H]1CC(C)(C)CC2C3=CCC4[C@]56CC[C@](O)(OC5)C(C)(C)C6CC[C@@]4(C)C3(C)CC[C@]21C(=O)O", "note": "(stereo not given in full)", "growth inhibition": "93% (active)"}, {"smiles": "CCC(C)COC(=O)c1ccc(N=Cc2ccc(C=Nc3ccc(C(=O)OCC(C)CC)cc3)cc2)cc1", "note": "(stereo not given)", "growth inhibition": "4%"}, {"smiles": "Oc1cccc2c(Cl)ccnc12", "growth inhibition": "95% (active)"}, {"smiles": "O=C(O)c1cccc(-c2c3ccc(=O)cc-3oc3cc(O)ccc23)c1", "growth inhibition": "62%"}, {"smiles": "CN(CCc1ccccn1)c1ccc2c(c1)Cc1ccccc1-2", "growth inhibition": "45%"}, {"smiles": "Cc1cc(S(=O)(=O)/N=C(/NN)NNc2cccc(C(F)(F)F)n2)c(S)cc1Cl", "growth inhibition": "-4%"}, {"smiles": "O=C1C2C(C(=O)N1c1ccc(OCc3ccccc3)cc1)C1c3ccccc3C2C2CCCCN21", "note": "(stereo not given)", "growth inhibition": "12%"}, {"smiles": "Nc1ccccc1CC(O)C(=O)O", "note": "(stereo not given)", "growth inhibition": "53%"}, {"smiles": "O=C(O)C1CCCCC1c1c2ccc(=O)c(O)c-2oc2c(O)c(O)ccc12", "note": "(stereo not given)", "growth inhibition": "24%"}, {"smiles": "Cc1ccc2ccc(O)cc2c1", "growth inhibition": "-31%"}, {"smiles": "O=C1C(=O)c2ccccc2C=C1[N+](=O)[O-]", "growth inhibition": "70% (active)"}, {"smiles": "COC(=O)c1ccc(NCC2=CC(=O)C=CC2=O)cc1O", "growth inhibition": "97% (active)"}, {"smiles": "C(CCSC1=NCCN1)CSC1=NCCN1", "note": "(tested in a mixture with another compound)", "growth inhibition": "99% (active)"}, {"smiles": "N#Cc1c(N)[nH]c2ccc(Sc3ccccc3)cc12", "growth inhibition": "94% (active)"}, {"smiles": "CCNc1nnc(CSc2nc(-c3ccccc3)c(-c3ccccc3)[nH]2)s1", "growth inhibition": "86% (active)"}, {"smiles": "CC[C@@]1(O)C(=O)OCc2c1cc1n(c2=O)Cc2cc3c(N)cccc3nc2-1", "growth inhibition": "82% (active)"}]}]}
